Test results reported in the supplement of paper PMC11732987, “Enantioselective OTUD7B fragment discovery through chemoproteomics screening and high-throughput optimisation” (Communications Chemistry, 2025).
A number with no mark means an inactive call.

Tests used:
Experiment in all cases: log2 ratio of Biotin-Ahx-Ub-VS probe labelling (fragment/DMSO); higher = less target engagement (more negative = stronger competition), active = hit call of the paper (q ≤ 0.05, log2 ratio ≤ -1)
Conditions in all cases: compound concentration: 200 uM; treatment time: 3 h
USP9X = USP9X (UniProt Q93008)
Procedure, shortened: (§1)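 HEK293T lysate (495 µg per sample, in Tris/CHAPS/IGEPAL buffer with protease inhibitors) was exposed in triplicate for 3 h to fragment at 200 µM or to vehicle, then to Biotin-Ahx-Ub-VS at 0.5 µM final for 1 h. Labelled DUBs were enriched on NeutrAvidin, digested with LysC and trypsin, and analysed by diaPASEF LC-MS/MS. Spectronaut label-free quantities were normalised to the global median, and values are average log2 ratios of fragment over vehicle from an unpaired t-test. Only proteins with ≥2 unique peptides were used.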

UniProt O00487 = biological target: UniProt O00487
Procedure, shortened: as §1

UniProt O00507 = biological target: UniProt O00507
Procedure, shortened: as §1

UniProt P51784 = biological target: UniProt P51784
Procedure, shortened: as §1

UniProt Q5T2D3 = biological target: T1, UniProt Q5T2D3
T1 sequence (whole entry): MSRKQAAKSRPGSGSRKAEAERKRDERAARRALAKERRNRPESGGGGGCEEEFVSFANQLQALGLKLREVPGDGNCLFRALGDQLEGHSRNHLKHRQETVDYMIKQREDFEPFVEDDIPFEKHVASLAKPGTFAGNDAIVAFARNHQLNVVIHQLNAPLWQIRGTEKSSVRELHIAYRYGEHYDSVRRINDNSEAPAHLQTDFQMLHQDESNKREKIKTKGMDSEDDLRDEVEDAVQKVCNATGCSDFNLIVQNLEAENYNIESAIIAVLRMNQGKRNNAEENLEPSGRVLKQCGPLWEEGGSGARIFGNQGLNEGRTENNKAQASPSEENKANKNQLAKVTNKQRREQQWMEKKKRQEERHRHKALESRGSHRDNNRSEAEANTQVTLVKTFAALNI
Procedure, shortened: as §1

UniProt Q8TE49 = biological target: T2, UniProt Q8TE49
T2 sequence (whole entry): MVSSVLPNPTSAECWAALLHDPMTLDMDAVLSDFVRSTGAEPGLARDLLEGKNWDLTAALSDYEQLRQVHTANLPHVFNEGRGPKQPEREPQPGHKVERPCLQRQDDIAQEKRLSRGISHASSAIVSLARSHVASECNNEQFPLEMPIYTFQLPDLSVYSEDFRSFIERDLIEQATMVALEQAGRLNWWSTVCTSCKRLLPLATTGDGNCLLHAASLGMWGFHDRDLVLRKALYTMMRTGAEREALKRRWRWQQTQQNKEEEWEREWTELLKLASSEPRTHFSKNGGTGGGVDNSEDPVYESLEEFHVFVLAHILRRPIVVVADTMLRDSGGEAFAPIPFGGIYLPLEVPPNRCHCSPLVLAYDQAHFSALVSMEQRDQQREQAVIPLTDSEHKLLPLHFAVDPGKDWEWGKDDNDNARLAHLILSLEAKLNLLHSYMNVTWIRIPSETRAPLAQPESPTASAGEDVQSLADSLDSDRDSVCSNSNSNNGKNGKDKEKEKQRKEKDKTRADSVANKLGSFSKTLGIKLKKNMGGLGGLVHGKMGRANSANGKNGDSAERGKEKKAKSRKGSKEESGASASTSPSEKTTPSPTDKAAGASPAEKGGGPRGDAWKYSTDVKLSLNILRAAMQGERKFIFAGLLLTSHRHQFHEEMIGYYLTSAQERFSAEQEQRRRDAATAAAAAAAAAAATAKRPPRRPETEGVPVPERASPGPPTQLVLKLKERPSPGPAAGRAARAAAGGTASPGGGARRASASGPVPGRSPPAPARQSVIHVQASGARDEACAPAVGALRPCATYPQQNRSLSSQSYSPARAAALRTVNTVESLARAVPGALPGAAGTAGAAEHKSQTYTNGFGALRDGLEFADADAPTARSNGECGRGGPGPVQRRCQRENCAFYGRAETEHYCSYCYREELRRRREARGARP
Procedure, shortened: as §1

UniProt Q9P2H5 = biological target: T3, UniProt Q9P2H5
T3 sequence (whole entry): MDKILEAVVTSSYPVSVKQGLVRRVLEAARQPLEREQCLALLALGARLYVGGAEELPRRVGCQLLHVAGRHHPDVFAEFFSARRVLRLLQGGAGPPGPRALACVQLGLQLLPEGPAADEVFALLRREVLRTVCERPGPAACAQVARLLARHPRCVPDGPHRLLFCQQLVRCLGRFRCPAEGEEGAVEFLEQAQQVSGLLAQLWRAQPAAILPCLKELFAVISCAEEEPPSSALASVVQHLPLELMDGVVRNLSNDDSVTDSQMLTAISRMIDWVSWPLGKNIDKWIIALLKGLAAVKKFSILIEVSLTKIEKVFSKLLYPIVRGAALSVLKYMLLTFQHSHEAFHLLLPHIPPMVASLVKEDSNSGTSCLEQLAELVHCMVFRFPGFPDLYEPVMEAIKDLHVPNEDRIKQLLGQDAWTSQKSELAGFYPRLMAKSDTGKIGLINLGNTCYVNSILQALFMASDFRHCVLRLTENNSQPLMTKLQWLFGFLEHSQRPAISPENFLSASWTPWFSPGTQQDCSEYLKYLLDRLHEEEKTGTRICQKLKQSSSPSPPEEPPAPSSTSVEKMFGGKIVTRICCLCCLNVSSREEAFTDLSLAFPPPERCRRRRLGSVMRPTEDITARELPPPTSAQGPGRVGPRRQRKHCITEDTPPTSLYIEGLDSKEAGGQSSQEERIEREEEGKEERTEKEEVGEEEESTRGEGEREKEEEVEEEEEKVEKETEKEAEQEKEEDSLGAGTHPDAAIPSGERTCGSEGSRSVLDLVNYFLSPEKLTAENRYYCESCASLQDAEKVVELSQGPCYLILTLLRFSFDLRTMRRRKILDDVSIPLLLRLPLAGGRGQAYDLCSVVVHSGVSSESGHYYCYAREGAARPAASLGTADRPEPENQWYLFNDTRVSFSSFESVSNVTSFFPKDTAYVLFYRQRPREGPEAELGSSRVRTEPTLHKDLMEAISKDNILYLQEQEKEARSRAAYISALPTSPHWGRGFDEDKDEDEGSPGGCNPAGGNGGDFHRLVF
Procedure, shortened: as §1

UniProt Q9UGI0 = biological target: T4, UniProt Q9UGI0
T4 sequence (whole entry): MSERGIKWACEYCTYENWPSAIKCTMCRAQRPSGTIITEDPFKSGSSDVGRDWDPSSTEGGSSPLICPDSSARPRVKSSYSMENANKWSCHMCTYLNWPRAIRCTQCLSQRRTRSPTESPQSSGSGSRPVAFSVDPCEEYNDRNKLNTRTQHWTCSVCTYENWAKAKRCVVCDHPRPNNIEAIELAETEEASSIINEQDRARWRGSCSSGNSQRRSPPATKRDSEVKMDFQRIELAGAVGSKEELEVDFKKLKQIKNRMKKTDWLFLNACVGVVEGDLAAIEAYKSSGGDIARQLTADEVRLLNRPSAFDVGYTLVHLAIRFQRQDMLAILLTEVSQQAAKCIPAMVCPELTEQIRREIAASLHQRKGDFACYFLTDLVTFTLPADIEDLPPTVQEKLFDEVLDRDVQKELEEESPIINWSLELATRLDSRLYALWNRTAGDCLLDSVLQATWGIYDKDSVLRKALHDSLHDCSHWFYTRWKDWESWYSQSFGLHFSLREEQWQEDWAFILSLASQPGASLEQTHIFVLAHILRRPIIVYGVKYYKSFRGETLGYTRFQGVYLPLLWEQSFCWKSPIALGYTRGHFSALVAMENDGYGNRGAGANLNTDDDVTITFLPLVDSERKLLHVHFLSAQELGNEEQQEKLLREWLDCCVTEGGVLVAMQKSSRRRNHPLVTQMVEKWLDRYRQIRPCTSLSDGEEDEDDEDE
Procedure, shortened: as §1

YOD1 = biological target: T5, YOD1 (UniProt Q5VVQ6)
T5 sequence (whole entry): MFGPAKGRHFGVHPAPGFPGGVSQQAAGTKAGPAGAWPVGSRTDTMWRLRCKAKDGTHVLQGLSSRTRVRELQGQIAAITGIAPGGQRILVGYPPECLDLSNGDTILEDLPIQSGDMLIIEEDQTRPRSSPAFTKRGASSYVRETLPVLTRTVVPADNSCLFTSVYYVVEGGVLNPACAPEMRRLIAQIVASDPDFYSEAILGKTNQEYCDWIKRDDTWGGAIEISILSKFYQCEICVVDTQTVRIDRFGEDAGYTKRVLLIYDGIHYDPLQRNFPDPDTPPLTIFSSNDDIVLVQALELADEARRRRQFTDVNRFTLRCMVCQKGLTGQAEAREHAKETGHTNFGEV
Procedure, shortened: as §1

Sequence of UniProt P51784 (P51784 whole entry): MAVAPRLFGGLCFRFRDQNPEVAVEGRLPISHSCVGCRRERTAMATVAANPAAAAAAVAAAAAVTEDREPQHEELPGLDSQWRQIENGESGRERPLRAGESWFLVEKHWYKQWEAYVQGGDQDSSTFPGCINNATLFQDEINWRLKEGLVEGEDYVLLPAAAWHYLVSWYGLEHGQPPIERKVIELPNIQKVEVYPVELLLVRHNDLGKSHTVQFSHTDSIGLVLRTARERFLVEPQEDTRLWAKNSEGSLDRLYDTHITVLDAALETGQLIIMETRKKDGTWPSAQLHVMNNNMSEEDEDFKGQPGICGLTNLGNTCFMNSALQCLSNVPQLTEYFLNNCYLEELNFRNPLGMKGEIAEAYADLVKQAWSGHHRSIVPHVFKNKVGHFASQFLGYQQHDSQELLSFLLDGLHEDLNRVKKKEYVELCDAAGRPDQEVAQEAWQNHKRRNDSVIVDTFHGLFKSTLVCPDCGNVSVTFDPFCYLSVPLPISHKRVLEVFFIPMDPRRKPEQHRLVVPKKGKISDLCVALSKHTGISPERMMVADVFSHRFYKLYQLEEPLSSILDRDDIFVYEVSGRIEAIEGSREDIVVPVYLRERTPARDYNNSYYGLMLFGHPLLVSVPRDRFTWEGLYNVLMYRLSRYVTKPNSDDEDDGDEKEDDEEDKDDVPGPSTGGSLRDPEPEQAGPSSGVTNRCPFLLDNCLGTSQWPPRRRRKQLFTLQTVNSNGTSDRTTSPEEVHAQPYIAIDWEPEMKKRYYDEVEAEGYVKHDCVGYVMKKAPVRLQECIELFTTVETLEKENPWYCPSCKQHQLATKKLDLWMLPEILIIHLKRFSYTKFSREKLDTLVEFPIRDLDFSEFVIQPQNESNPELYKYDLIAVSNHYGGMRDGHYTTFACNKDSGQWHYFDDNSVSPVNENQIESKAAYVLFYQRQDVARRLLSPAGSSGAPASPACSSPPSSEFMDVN
Sequence of UniProt O00507 (O00507 whole entry): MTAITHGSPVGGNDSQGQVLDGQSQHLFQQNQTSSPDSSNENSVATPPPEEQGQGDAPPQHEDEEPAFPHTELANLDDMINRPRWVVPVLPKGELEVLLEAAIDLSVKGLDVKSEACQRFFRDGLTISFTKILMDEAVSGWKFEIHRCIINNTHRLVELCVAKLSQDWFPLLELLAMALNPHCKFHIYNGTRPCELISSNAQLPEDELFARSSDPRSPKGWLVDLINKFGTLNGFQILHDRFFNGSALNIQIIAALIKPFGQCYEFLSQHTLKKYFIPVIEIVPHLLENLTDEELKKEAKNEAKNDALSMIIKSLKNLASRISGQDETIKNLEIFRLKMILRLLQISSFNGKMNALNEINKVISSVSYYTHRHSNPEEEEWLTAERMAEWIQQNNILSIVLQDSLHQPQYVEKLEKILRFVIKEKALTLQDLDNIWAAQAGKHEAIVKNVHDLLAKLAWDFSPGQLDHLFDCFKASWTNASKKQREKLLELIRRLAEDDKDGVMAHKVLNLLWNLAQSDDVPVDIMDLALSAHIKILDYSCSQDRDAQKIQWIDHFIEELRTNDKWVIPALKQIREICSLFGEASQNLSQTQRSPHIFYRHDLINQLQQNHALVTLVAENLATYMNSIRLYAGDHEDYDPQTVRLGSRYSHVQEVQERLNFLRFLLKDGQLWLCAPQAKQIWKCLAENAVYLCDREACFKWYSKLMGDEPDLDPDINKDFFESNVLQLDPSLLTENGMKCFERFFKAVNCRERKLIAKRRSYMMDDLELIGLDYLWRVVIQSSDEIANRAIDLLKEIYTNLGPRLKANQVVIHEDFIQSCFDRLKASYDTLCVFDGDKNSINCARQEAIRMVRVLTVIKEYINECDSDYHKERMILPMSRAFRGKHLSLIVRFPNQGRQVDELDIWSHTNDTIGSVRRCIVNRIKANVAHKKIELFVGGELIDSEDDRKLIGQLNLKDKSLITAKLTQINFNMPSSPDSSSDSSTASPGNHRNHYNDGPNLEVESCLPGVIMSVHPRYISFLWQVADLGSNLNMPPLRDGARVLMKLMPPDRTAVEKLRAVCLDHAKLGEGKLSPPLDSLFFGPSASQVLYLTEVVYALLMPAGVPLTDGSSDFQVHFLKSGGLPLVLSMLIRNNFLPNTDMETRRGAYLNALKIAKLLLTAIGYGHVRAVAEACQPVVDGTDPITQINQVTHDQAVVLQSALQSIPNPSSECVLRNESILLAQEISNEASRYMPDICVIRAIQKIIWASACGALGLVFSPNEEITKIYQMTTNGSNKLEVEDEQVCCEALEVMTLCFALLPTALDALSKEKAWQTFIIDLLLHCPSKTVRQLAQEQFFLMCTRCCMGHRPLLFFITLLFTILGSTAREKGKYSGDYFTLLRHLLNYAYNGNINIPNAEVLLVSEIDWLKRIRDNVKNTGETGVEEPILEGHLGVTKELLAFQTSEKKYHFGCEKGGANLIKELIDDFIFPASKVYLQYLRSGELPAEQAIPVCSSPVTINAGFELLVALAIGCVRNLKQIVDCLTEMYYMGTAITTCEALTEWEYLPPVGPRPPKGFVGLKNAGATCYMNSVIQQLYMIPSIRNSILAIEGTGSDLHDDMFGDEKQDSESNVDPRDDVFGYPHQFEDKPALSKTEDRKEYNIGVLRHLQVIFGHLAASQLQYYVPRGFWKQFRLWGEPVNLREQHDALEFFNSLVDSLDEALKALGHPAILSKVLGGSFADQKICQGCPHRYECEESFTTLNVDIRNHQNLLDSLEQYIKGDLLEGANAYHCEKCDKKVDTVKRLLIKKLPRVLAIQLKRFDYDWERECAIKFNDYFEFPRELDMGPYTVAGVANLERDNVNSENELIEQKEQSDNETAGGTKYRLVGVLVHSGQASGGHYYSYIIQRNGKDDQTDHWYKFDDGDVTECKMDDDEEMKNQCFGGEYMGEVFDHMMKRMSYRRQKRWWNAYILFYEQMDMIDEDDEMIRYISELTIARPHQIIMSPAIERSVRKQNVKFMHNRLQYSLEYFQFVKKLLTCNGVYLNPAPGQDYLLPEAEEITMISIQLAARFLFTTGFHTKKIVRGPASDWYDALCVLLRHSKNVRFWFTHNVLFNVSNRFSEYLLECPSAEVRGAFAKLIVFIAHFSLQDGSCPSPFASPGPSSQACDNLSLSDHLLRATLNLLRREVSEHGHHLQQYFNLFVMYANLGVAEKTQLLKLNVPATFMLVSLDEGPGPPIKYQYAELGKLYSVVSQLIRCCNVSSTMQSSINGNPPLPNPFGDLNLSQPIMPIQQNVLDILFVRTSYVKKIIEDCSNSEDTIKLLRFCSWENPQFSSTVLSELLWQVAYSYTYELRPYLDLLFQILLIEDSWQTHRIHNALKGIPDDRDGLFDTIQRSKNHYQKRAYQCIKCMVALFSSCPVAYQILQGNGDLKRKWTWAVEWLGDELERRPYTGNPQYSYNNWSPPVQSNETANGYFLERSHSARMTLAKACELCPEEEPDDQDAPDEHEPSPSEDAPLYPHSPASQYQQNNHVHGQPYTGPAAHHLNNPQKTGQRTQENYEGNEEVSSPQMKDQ
Sequence of UniProt O00487 (O00487 whole entry): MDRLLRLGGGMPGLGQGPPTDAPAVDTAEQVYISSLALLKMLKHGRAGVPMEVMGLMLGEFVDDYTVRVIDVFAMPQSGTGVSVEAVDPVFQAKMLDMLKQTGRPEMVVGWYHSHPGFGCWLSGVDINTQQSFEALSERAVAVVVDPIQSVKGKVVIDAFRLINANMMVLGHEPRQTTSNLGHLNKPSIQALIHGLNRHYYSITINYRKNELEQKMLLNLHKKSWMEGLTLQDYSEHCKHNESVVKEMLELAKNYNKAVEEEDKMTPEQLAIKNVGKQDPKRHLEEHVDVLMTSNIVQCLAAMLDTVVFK

COc1ccc(-c2csc(NC(=O)CCl)n2)cc1
log2 ratio of Biotin-Ahx-Ub-VS probe labelling (USP9X): -0.66 | log2 ratio of Biotin-Ahx-Ub-VS probe labelling (UniProt O00487): -0.101 | log2 ratio of Biotin-Ahx-Ub-VS probe labelling (UniProt O00507): -0.576 | log2 ratio of Biotin-Ahx-Ub-VS probe labelling (UniProt P51784): -0.0937 | log2 ratio of Biotin-Ahx-Ub-VS probe labelling (UniProt Q5T2D3): -0.257 | log2 ratio of Biotin-Ahx-Ub-VS probe labelling (UniProt Q8TE49): -0.479 | log2 ratio of Biotin-Ahx-Ub-VS probe labelling (UniProt Q9P2H5): -0.528 | log2 ratio of Biotin-Ahx-Ub-VS probe labelling (UniProt Q9UGI0): -2.09 (active) | log2 ratio of Biotin-Ahx-Ub-VS probe labelling (YOD1): -0.00199
